In the library only some 1.6% were active in any assay of this set; here they are far more common.
KCNQ2 inh: KCNQ2 (rat) channel inhibition. O88943. CHO-K1 KCNQ2, FluxOR thallium flux, 20 min; stronger effect = lower value. B-score at 10 µM. 1.1% of 310,000 active. AID 2156;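 active = fluorescence ratio B-score at most minus 3 library SDs, with starting brightness B-score within 2 library SDs, cut at about -5.5 in these data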
KCNQ2 pot: KCNQ2 (rat) channel potentiation | O88943 | CHO-K1 KCNQ2, FluxOR thallium flux fluorescence; stronger effect = higher value | B-score at 10 µM | 0.54% of 310,000 active;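 active = fluorescence ratio B-score at least 3 SD of library B-scores, with initial fluorescence B-score within 3 of them, cut at about 5.3 in these data; same plate scores as AID 2156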;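 note: B-score of peak minus minimum over baseline fluorescence ratio after K+ and Tl+ stimulus; positive B-score means potentiation of KCNQ2 with more thallium influx and brighter signal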
KCNQ2 inh conf: rat KCNQ2 channel inhibition, confirmatory screen; shares compounds with KCNQ2 inh; KCNQ2-expressing cells, thallium flux; stronger effect = lower value; activity change, negative = inhibition, % at 10 µM; 57% of 1,000 active; AID 493025
KCNQ1 spec: KCNQ2 inhibitor that also affects human KCNQ1 channel | KCNQ1-expressing cells, FluxOR thallium flux fluorescence; stronger effect = lower value | activity change, negative = inhibition, % at 10 µM | shares compounds with KCNQ2 inh | 15% of 1,000 active;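 active = activity change at least 3 SD of negative controls below their mean in both duplicate wells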;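 note: CHO cells stably transfected with KCNQ1 and depolarized by potassium stimulus; peak minus minimum fluorescence over baseline after thallium addition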
Target sequence (P51787 whole entry, looked up): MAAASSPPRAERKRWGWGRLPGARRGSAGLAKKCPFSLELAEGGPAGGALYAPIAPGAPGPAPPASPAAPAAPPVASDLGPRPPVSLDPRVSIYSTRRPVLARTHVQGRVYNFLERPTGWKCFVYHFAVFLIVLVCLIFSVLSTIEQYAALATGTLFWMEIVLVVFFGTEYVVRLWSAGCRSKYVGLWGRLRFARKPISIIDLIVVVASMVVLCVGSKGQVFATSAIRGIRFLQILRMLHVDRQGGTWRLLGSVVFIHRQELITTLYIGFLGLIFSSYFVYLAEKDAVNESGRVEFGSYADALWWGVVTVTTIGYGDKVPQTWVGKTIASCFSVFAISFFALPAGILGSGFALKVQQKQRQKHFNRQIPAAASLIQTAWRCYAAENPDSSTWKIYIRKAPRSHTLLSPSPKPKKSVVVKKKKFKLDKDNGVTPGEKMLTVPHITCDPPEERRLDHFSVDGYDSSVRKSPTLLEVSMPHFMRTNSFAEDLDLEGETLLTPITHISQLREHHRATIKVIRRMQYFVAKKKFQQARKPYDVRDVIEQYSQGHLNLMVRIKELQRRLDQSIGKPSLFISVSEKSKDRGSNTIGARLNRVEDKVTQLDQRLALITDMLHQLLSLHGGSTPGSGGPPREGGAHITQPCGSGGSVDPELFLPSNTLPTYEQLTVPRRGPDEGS
CHO parental ctr: activity in parental CHO cells lacking KCNQ2; shares compounds with KCNQ2 inh; activity change, % at 10 µM; thallium flux counter-screen; stronger effect = lower value; 14% of 1,000 active; AID 493029
KCNQ2 patch conf: rat KCNQ2 inhibition confirmed by electrophysiology; calls only at 10 µM; shares compounds with KCNQ2 inh; AID 588531; KCNQ2-expressing cells, automated patch clamp current; 49% of 550 active
Numbers stand for hits; i = inactive; nt = not tested or not shown; + = active, no number. Unless noted, the rule behind the calls is not given here.

SMILES	KCNQ2 inh	KCNQ2 pot	KCNQ2 inh conf	KCNQ1 spec	CHO parental ctr	others
O=C(CN(CC1CCCO1)C(=O)CNS(=O)(=O)c1ccc(F)cc1)NCc1ccc(F)cc1 (configuration not stated)	i	nt	nt	nt	nt
Cc1cc2nc(SCC(=O)Nc3ccccc3C(=O)O)[nH]c2cc1C	i	i	nt	nt	nt
O=C(/C=C/c1ccc(F)cc1)N1CCN(c2ccccn2)CC1	i	i	nt	nt	nt
COCC(C)NC(=O)c1nn(Cc2ccccc2)c(=O)c2ccccc12 (configuration not stated)	i	i	nt	nt	nt
CSc1ccc(CN(C)CC(=O)NCc2ccccc2)cc1	i	nt	nt	nt	nt
COC(=O)c1sccc1NC(=O)Nc1ccc(F)cc1F	i	i	nt	nt	nt
COc1ccc(S(=O)(=O)N2Cc3ccccc3CC2C(=O)Nc2ccc3c(c2)OCO3)cc1 (configuration not stated)	i	nt	nt	nt	nt
CC(C)(C)n1nnnc1C(c1cccs1)N(Cc1ccc(Cl)cc1)CC1CCCO1 (configuration not stated)	-9.9	i	i	i	i
CC1Cc2ccccc2N1C(=O)CNc1ccccc1N1CCCCC1 (configuration not stated)	-8.4	i	i	i	i
COc1ccccc1NC(=O)C1=C(C)NC(SCC(=O)c2ccccc2)=C(C#N)C1c1ccco1 (configuration not stated)	-12	i	i	i	i
O=C(COc1ccccc1-c1ccccc1)N/N=C/c1cccc2ccccc12	-7.8	i	i	i	i
COc1ccc(C(=O)CCN2CCN(c3ccccc3OC)CC2)cc1	i	nt	nt	nt	nt
CC1(C)CC2=C(CO1)C(=S)NC(c1ccccc1)N2CC1CCCO1 (configuration not stated)	i	i	nt	nt	nt
C=C1SC(Nc2c(C)cccc2C)=NC12CCCCC2	i	nt	nt	nt	nt
Cc1ccc(S(=O)(=O)N(c2nc(NC(C)C)nc(NC(C)C)n2)n2cnnc2)cc1	i	nt	nt	nt	nt
COc1ccc(/C=C/CN2CCCC(CO)(Cc3cccc(Cl)c3)C2)cc1 (configuration not stated)	-6.79	i	-23.0%	i	i	KCNQ2 patch conf=i
C[C@]12CCC(=O)C=C1C=C[C@@H]1[C@@H]2CC[C@@]2(C)[C@H]1CC[C@@]21CCC(=O)O1	i	i	nt	nt	nt
COc1ccc(Nc2nc(N3CCN(S(=O)(=O)N(C)C)CC3)nc3ccccc23)cc1	i	i	nt	nt	nt
Cc1cc(/C(N)=N/OC(=O)Nc2ccc(Cl)cc2)no1	i	i	nt	nt	nt
Cc1ccc(/C=C2/C(=O)ON=C2c2ccccc2)o1	-9	i	-24%	i	i	KCNQ2 patch conf=i
CC(C)c1nc2ccccc2c2nnc(SCC(=O)NCc3ccco3)n12	i	nt	nt	nt	nt
O=C(Cc1ccccc1)NC(=S)Nc1ccc(OC(F)F)cc1	i	i	nt	nt	nt
CCn1c(N2CCN(C(=O)C34CC5CC(CC(C5)C3)C4)CC2)nc2ccccc21	-8.6	i	-40%	-37%	-36%	KCNQ2 patch conf=+
Cc1oc(CC(C)C)cc1C(=O)Nc1cccc2ccccc12	-7.7	i	i	i	i
CCc1ccc(C(C)NC(=O)/C(C#N)=C\c2cn[nH]c2-c2ccccc2)cc1 (configuration not stated)	-9.1	i	i	i	i
SMILES	KCNQ2 inh	KCNQ2 pot	KCNQ2 inh conf	KCNQ1 spec	CHO parental ctr	others
CN(C)CCNC(=O)/C(=C/c1ccc(-c2ccc(Cl)cc2Cl)o1)NC(=O)c1ccccc1	-9.5	i	-39%	-35%	-33%
COc1ccc2c(c1)CCCN2C(N)=O	i	nt	nt	nt	nt
COc1ccccc1C(c1nnnn1Cc1ccccc1)N1CCN(c2nc3ccccc3s2)CC1 (configuration not stated)	-8.8	i	-31%	i	i	KCNQ2 patch conf=+
COCCCn1c(SCC(=O)NC2CCCC2)nnc1-c1ccncc1	i	i	nt	nt	nt
C/C(=N/O)c1no[n+]([O-])c1/C(C)=N\O	i	nt	nt	nt	nt
O=C(Nc1ccc(N2CCOCC2)cc1)Nc1ccc(Cl)c(Cl)c1	-6.6	i	-28.0%	i	i	KCNQ2 patch conf=i
O=C(NCc1ccco1)c1ccc(-c2csnn2)cc1	i	nt	nt	nt	nt
O=C(CSC1=NCCN1)NC(c1ccccc1)c1ccccc1	-9.7	i	i	i	i
NC(=O)N/N=C/c1coc2ccc3ccccc3c2c1=O	i	i	nt	nt	nt
Cn1c(-[n+]2c(-c3ccccc3)cc(-c3ccccc3)cc2-c2ccccc2)nc2c([N+](=O)[O-])cccc21	i	nt	nt	nt	nt
S=C1N(c2ccccc2)C(c2ccc(Cl)cc2)N2CCCN12 (configuration not stated)	i	nt	nt	nt	nt
CC1(C)CC(NC(=O)c2ccc(-c3ccc([N+](=O)[O-])cc3)o2)CC(C)(C)N1	i	nt	nt	nt	nt
Cc1ccc(-c2cc(C(=O)Nc3cccnc3)c3ccccc3n2)s1	-7.9	i	-18%	i	i
Cc1ccccc1-n1c(SCC(=O)O)nc2sc3c(c2c1=O)CCCC3	i	nt	nt	nt	nt
Cc1c(CNC(=O)C2CCC(=O)N(CCc3ccccc3)C2)cnn1C (configuration not stated)	i	i	nt	nt	nt
CCN(c1ccc(OC)cc1)S(=O)(=O)c1ccc2c(c1)NC(=O)CS2	i	nt	nt	nt	nt
CC(C)=CCc1c(O)cc2oc3c(CC=C(C)C)c(O)c(O)c(CC=C(C)C)c3c(=O)c2c1O	-12	i	-48%	-42%	-28%	KCNQ2 patch conf=i
COC(=O)NN1C(=O)C(c2ccccc2)=C(c2ccc(Cl)cc2)C1=O	-8.8	i	i	i	i
Cn1c(=O)c([N+](=O)[O-])c(NCCCn2ccnc2)c2ccccc21	i	nt	nt	nt	nt
COc1cccc(NC(=O)Nc2cccs2)c1	i	i	nt	nt	nt
Cc1noc(C)c1CSc1nc2ccccc2c(=O)n1-c1ccc(F)cc1F	-7.3	i	-20%	i	i	KCNQ2 patch conf=+
COc1ccc(/C=C/C(=O)N(Cc2ccccc2)c2ccccn2)cc1OC	-7.71	i	-17.5%	i	i	KCNQ2 patch conf=+
COc1cc2c(cc1NC(=O)c1ccc(C(C)(C)C)cc1)CCCC2	-7.2	i	i	i	i
CC(C)c1ccc(/C=C/C(=O)N2CCCCCC2)cc1	i	nt	nt	nt	nt
COc1ccc(C(=O)OC2CCN(c3ncc(C(F)(F)F)cc3Cl)CC2)cc1	-8.7	i	i	i	i
COc1ccc(Br)cc1CN1CCN(C(=O)c2ccco2)CC1	i	nt	nt	nt	nt
COc1ccc(C(=O)NNC(=O)C(=O)Nc2ccc(C)c(Cl)c2)cc1	i	i	nt	nt	nt
CCOC(=O)c1c(-c2cccs2)csc1NC(=O)CCCC(=O)O	i	i	nt	nt	nt
Cc1ccc(S(=O)(=O)/N=C(\Sc2ccccc2)c2ccccc2)cc1	i	nt	nt	nt	nt
c1ccc(CCNc2nc(-c3ccccn3)nc3ccccc23)cc1	-8.57	i	-29.0%	i	i	KCNQ2 patch conf=i

Screens (PubChem)
